What all share (settings): mRNA level, 48 h; actives raise or lower the signal
Read-out in assay [1]: Cytochrome P450 (CYP1A1), CYP1A1 (gene 1543)
The assay is described as follows: LTEA_HepaRG_CYP1A1: Life Technologies and Expression Analysis (LTEA) Assay for Cytochrome P450 (CYP1A1) using HepaRG (AID 2283454). The method in brief: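 Differentiated human HepaRG cells, after 48 h plating, exposed in duplicate for 48 h in serum-free induction medium to 8 half-log concentrations up to 100 uM in 0.5% DMSO. CYP1A1 mRNA by qRT-PCR, normalized to ACTB/GAPDH/POLR2A; bidirectional fit versus DMSO.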

Read-out in assay [2]: CFLAR gene, CFLAR (gene 8837)
As to the kind of experiment: LTEA_HepaRG_CFLAR: Life Technologies and Expression Analysis (LTEA) Assay for CFLAR gene using HepaRG (AID 2283455). The method, boiled down:
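HepaRG, 48 h exposure, 8-pt conc-response (100 uM top, half-log), 0.5% DMSO vehicle, duplicates. CFLAR expression by qRT-PCR; ACTB/GAPDH/POLR2A normalization; gain or loss fit vs DMSO baseline.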

Read-out in assay [3]: Forkhead box O1 (FOXO1), FOXO1 (gene 2308)
The assay is described as follows: LTEA_HepaRG_FOXO1: Life Technologies and Expression Analysis (LTEA) Assay for Forkhead box O1 (FOXO1) using HepaRG (AID 2283456). The method, boiled down:
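Readout is FOXO1 transcript level by multiplexed qRT-PCR against three housekeeping genes, curve-fitted in both directions relative to 0.5% DMSO vehicle. Human HepaRG cultures received chemicals for 48 h, up to 100 uM in half-log steps.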

Read-out in assay [4]: growth arrest and DNA damage 45 (GADD45A), GADD45A (gene 1647)
The assay is described as follows: LTEA_HepaRG_GADD45A: Life Technologies and Expression Analysis (LTEA) Assay for growth arrest and DNA damage 45 (GADD45A) using HepaRG (AID 2283458). The method, boiled down:
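Cells plated and cultured 48 h, switched to serum-free induction medium, then dosed for 48 h (100 uM top, half-log dilutions, 0.5% DMSO). RNA was isolated and transcript measured by Fluidigm qRT-PCR.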

Read-out in assay [5]: Forkhead box O3 (FOXO3), FOXO3 (gene 2309)
As to the kind of experiment: LTEA_HepaRG_FOXO3: Life Technologies and Expression Analysis (LTEA) Assay for Forkhead box O3 (FOXO3) using HepaRG (AID 2283459). The method, boiled down:
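HepaRG, 48 h post-dose; 8 conc., half-log from 100 uM, 0.5% DMSO, duplicates; serum-free induction medium. Readout: FOXO3 mRNA, TaqMan qRT-PCR, housekeeping-normalized. Bidirectional curve fit vs DMSO baseline.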

Read-out in assay [6]: ABC Transporter (ABCB1), ABCB1 (gene 5243)
As to the kind of experiment: LTEA_HepaRG_ABCB1: Life Technologies and Expression Analysis (LTEA) Assay for ABC Transporter (ABCB1) using HepaRG (AID 2283460). The method, boiled down: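 Expression of ABCB1 was quantified by qRT-PCR against three housekeeping genes after human HepaRG cultures received test chemicals for 48 hours. Concentrations spanned eight half-log steps topping at 100 uM in 0.5% DMSO; gain or loss of signal was fitted relative to vehicle.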

Read-out in assay [7]: growth arrest and DNA damage 45 (GADD45B), GADD45B (gene 4616)
As to the kind of experiment: LTEA_HepaRG_GADD45B: Life Technologies and Expression Analysis (LTEA) Assay for growth arrest and DNA damage 45 (GADD45B) using HepaRG (AID 2283461). The method in brief:
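Differentiated human HepaRG cells in serum-free induction medium exposed 48 h in duplicate to eight concentrations, top 100 uM, half-log steps, 0.5% DMSO. GADD45B mRNA by TaqMan qRT-PCR, normalized to ACTB, GAPDH, POLR2A; bidirectional fit versus DMSO.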

Read-out in assay [8]: ABC Transporter (ABCC3), ABCC3 (gene 8714)
As to the kind of experiment: LTEA_HepaRG_ABCC3: Life Technologies and Expression Analysis (LTEA) Assay for ABC Transporter (ABCC3) using HepaRG (AID 2283462). The method, boiled down:
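Differentiated human HepaRG cells exposed 48 h in serum-free induction medium, 0.5% DMSO vehicle, 8-point half-log series to 100 uM in duplicate. ABCC3 mRNA by qRT-PCR, normalised to ACTB, GAPDH, POLR2A; bidirectional fit vs DMSO.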

Read-out in assay [9]: ABC Transporter (ABCB11), ABCB11 (gene 8647)
The assay is described as follows: LTEA_HepaRG_ABCB11: Life Technologies and Expression Analysis (LTEA) Assay for ABC Transporter (ABCB11) using HepaRG (AID 2283463). The method in brief:
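ABCB11 transcript levels are read by Fluidigm TaqMan qRT-PCR after 48 h chemical treatment of human HepaRG cells. Concentrations span 100 uM downward in half-log steps with 0.5% DMSO; gain or loss is fitted against DMSO controls.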

Read-out in assay [10]: ABC Transporter (ABCC2), ABCC2 (gene 1244)
As to the kind of experiment: LTEA_HepaRG_ABCC2: Life Technologies and Expression Analysis (LTEA) Assay for ABC Transporter (ABCC2) using HepaRG (AID 2283464). The method in brief: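 Differentiated HepaRG cells in serum-free induction medium exposed 48 h to eight half-log concentrations up to 100 uM, 0.5% DMSO, in duplicate. ABCC2 mRNA measured by qRT-PCR (TaqMan, Fluidigm), normalized to ACTB, GAPDH and POLR2A. Fitted in both directions against DMSO.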

Read-out in assay [11]: Broad substrate specificity ATP-binding cassette transporter ABCG2 (Homo sapiens) (UniProt Q9UNQ0)
The assay is described as follows: LTEA_HepaRG_ABCG2: Life Technologies and Expression Analysis (LTEA) Assay for ABC Transporter (ABCG2) using HepaRG (AID 2283465). The method, boiled down:
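Read-out is ABCG2 mRNA induction or loss quantified by qRT-PCR after 48 h chemical treatment of human HepaRG cells, normalized to three housekeeping genes. Concentrations reached 100 uM top in half-log steps; fitting was bidirectional against 0.5% DMSO.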

Read-out in assay [12]: ATP-citrate lyase (ACLY), ACLY (gene 47)
The assay is described as follows: LTEA_HepaRG_ACLY: Life Technologies and Expression Analysis (LTEA) Assay for ATP-citrate lyase (ACLY) using HepaRG (AID 2283466). The method, boiled down: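 HepaRG, 48 h exposure, 8-pt half-log dilutions (top 100 uM), 0.5% DMSO. Readout: ACLY mRNA, TaqMan qRT-PCR, housekeeping-normalized (ACTB/GAPDH/POLR2A). Bidirectional curve fit vs DMSO.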

Read-out in assay [13]: Peroxisomal acyl-coenzyme A oxidase 1 (ACOX1) gene, ACOX1 (gene 51)
The assay is described as follows: LTEA_HepaRG_ACOX1: Life Technologies and Expression Analysis (LTEA) Assay for Peroxisomal acyl-coenzyme A oxidase 1 (ACOX1) gene using HepaRG (AID 2283467). The method in brief: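 Measured by qRT-PCR against three housekeeping genes: ACOX1 transcript change in human HepaRG cells after 48 h dosing. Concentrations ran up to 100 uM in half-log steps. Curves were fitted bidirectionally relative to 0.5% DMSO.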

Read-out in assay [14]: Alkaline Phosphatase, Placental (ALPP) gene, ALPP (gene 250)
The assay is described as follows: LTEA_HepaRG_ALPP: Life Technologies and Expression Analysis (LTEA) Assay for Alkaline Phosphatase, Placental (ALPP) gene using HepaRG (AID 2283468). The method in brief:
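HepaRG cells plated 48 h, then exposed in duplicate for 48 h in serum-free induction medium to 8-point half-log series from 100 uM in 0.5% DMSO. ALPP mRNA by TaqMan qRT-PCR, normalized to ACTB/GAPDH/POLR2A; bidirectional fit versus DMSO.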

Read-out in assay [15]: Bcl-2 (BAD) gene, BAD (gene 572)
The assay is described as follows: LTEA_HepaRG_BAD: Life Technologies and Expression Analysis (LTEA) Assay for Bcl-2 (BAD) gene using HepaRG (AID 2283469). The method, boiled down: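 BAD transcript change, measured by qRT-PCR against three housekeeping genes and fitted in both directions relative to 0.5% DMSO, after 48 h chemical treatment of human HepaRG liver cells at concentrations up to 100 uM.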

Read-out in assay [16]: Alpha-fetoprotein (AFP) gene, AFP (gene 174)
As to the kind of experiment: LTEA_HepaRG_AFP: Life Technologies and Expression Analysis (LTEA) Assay for Alpha-fetoprotein (AFP) gene using HepaRG (AID 2283472). The method, boiled down:
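HepaRG, single lot; 48 h post-plating -> serum-free induction medium; cpd 8-pt, 100 uM top, half-log, 0.5% DMSO, duplicate, 48 h. RNA -> qRT-PCR AFP, norm ACTB/GAPDH/POLR2A. Bidirectional fit vs DMSO.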

Read-out in assay [17]: flavin-containing dimethylaniline monooxygenases 3 (FMO3), FMO3 (gene 2328)
The assay is described as follows: LTEA_HepaRG_FMO3: Life Technologies and Expression Analysis (LTEA) Assay for flavin-containing dimethylaniline monooxygenases 3 (FMO3) using HepaRG (AID 2283453). The method, boiled down: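 Differentiated HepaRG cells in serum-free induction medium, exposed 48 h in duplicate to 8 half-log concentrations up to 100 uM in 0.5% DMSO. FMO3 mRNA by qRT-PCR, normalized to ACTB, GAPDH, POLR2A; bidirectional fit vs DMSO.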

Read-out in assay [18]: Bcl-2 (BAX) gene, BAX (gene 581)
The assay is described as follows: LTEA_HepaRG_BAX: Life Technologies and Expression Analysis (LTEA) Assay for Bcl-2 (BAX) gene using HepaRG (AID 2283470). The method, boiled down:
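HepaRG (human liver), 48 h exposure, duplicate wells. 8-pt curve, half-log from 100 uM, 0.5% DMSO. BAX transcript by TaqMan qRT-PCR; ACTB/GAPDH/POLR2A normalization; gain or loss vs DMSO baseline.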

Read-out in assay [19]: adenosine kinase (ADK) gene, ADK (gene 132)
The assay is described as follows: LTEA_HepaRG_ADK: Life Technologies and Expression Analysis (LTEA) Assay for adenosine kinase (ADK) gene using HepaRG (AID 2283471). The method, boiled down: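 ADK expression quantified by qRT-PCR, normalised to three housekeeping genes, after 48 h exposure of HepaRG cells to eight concentrations (top 100 uM, half-log steps, duplicate, 0.5% DMSO). Up- or down-regulation fitted relative to vehicle.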

Activity calls are given as the source filed them. Rule for the calls: active = hit-call score of the fitted dose curve at least 0.9, where 1 is the maximum; inactive = score below 0.9.

Sequence of Broad substrate specificity ATP-binding cassette transporter ABCG2 (Homo sapiens) (Q9UNQ0 whole entry, looked up): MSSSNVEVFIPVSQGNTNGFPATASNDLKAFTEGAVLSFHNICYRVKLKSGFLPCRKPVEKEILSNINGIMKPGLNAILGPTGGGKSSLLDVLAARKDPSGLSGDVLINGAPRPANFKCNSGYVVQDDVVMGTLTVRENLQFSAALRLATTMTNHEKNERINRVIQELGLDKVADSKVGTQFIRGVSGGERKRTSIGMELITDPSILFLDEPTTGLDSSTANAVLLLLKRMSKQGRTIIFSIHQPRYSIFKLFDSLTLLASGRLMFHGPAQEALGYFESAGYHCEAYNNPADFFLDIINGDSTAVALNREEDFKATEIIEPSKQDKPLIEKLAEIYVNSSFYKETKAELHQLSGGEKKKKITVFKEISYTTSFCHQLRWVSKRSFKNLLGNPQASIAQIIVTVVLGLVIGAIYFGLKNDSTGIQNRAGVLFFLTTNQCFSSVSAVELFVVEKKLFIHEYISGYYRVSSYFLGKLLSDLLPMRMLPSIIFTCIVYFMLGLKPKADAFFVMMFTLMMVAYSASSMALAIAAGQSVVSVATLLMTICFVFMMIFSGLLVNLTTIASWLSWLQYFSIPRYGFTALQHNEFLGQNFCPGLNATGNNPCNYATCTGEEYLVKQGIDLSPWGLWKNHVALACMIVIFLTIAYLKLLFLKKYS

Regarding `CCOc1cccc(C2(N3CCN(c4ccccc4)CC3)CCC(C)CC2)c1` (stereo not drawn), the concentration at half-maximal activity (AC50) in [1] was 35.9 µM (active). The compound was classed as inactive in assay [2], in [3], in [4], in assay [5], in assay [6] and in assay [7]. Also, the call in [8], in assay [9], in [10], in [11], in assay [12] and in assay [13] was inactive. The compound was classed as inactive in assay [14], in assay [15] and in assay [16].

For the compound `Cc1ccc(N)c(N)c1`, the result in assay [17], in assay [2], in [3], in assay [4], in assay [5] and in assay [9] was inactive. In addition, the compound was classed as inactive in assay [10], in assay [11], in assay [12], in [14], in [15] and in assay [16]. The AC50 in assay [1] was 40.2 µM (active).

Turning to `Nc1ccc(N=Nc2ccccc2)cc1`, the AC50 was 19.1 µM (active) in assay [17]; 35.8 µM (active) in assay [1]; 20.8 µM (active) in assay [2]; 30.9 µM (active) in [3]; 18.4 µM (active) in assay [5]; 29 µM (active) in [7]. Moreover, the AC50 in assay [9] was 13.8 µM (active); in assay [10], 13.2 µM (active); in assay [11], 13 µM (active); in [12], 13.3 µM (active); in assay [13] it was 14 µM (active); in [18] it was 6.31 µM (active). Also, the AC50 in assay [19] is 10.7 µM (active); in assay [16], 20.5 µM (active). For the same compound, the compound was called inactive in assay [4], in assay [14] and in assay [15].

Turning to `CCC12COCN1COC2`, the AC50 in assay [1] was 50 µM (active). Also, the result in [2], in assay [3], in [4], in assay [5], in assay [6] and in assay [7] was inactive. The compound was called inactive in assay [8], in [9], in [10], in [11], in assay [12] and in assay [13]. For the same compound, the call in [14], in assay [15], in assay [19] and in [16] was inactive.

As a reminder, the AC50 is the concentration at which the activity in the assay is half-maximal.

The values above are taken from PubChem BioAssay (EPA / NIEHS).
